From PubChem BioAssay (NCI)
About 83,000 compounds went through this panel and 20% of them were active in at least one assay; those are over-represented in the sample as a whole.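 Step 1: grow cells in 96-well plates. Step 2: add test compound at a single concentration. Step 3: incubate 48 h. Step 4: record percent growth.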 Values without a mark were called inactive. Calls of active or inactive are those of the source.

Tested on: COLO 205 colon
Assay: NCI-60 one-dose screen, 48 h (100 = growth as untreated, 0 = no growth, -100 = all killed)
Details: 10 µM unless noted
Description: Cells are grown in 96 well plates and exposed to the test compound for 48 hours. Compounds are tested at a single concentration, which is 10^-5 M for most compounds. The reported endpoint is percent growth (GI% or GIPRCNT), where numbers from 0 - 100% represent growth inhibition, and numbers from -100% - 0 represent cell death. For example, a value of 40 represents 60% growth inhibition. A value of 0 means no net growth occurred over the course of the experiment. A value of -40 indicates 40% of cells at the beginning of the experiment died by the end of the experiment. A value of -100 means all cells are dead at the end of the experiment.
NCI-60 Human Tumor Cell Lines Screen was performed using the standard one-dose NCI protocol, which is described in more detail at https://dtp.cancer.gov/discovery_development/nci-60/default.htm.
Compounds with GIPRCNT values below 10 were considered active. Activity score was based on GIPRCNT using the following formula: […]
Score is 0 for GIPRCNT values of 100 or above, 50 for GIPRCNT values of 0, and 100 for GIPRCNT values of -100.

Row | Structure (SMILES) | growth
1 | COc1ccc(C2Nc3c(c(C(C)(C)C)nn3-c3ccccc3)C(=O)CS2)cc1 (stereo not given) | 103%
2 | O=c1nc2oc3ccc4ccccc4c3cc-2s1 | 30.4%
3 | O=C(/C=C/C=C/c1ccc2c(c1)OCO2)N/N=C\c1ccc(O)cc1O | 14%
4 | CC1(C)CC[C@]2(C(=O)Nc3ccccn3)CC[C@]3(C)C(=CC[C@@H]4[C@@]5(C)C/C(=C/c6cccnc6)C(=O)C(C)(C)[C@@H]5CC[C@]43C)[C@H]2C1 | 4.76% (active)
5 | CC(=O)c1cc2c(N)c(C(=O)Nc3cccc(F)c3C)sc2nc1C | 74.3%
6 | O=C1/C(=C/c2ccccc2)SC(=S)N1CCc1ccc(O)cc1 | 108%
7 | COc1ccc(Nc2nc(SC)nc(-c3cccc([N+](=O)[O-])c3)c2C#N)cc1 | 81.5%
8 | COc1cccc(/C=N/NC(=O)c2ccccc2Nc2ccnc(C(F)(F)F)c2)c1O | 2.9% (active)
9 | O=C(CN1C(=O)/C(=C/c2ccc(Cl)cc2)SC1=S)NCCCN1CCOCC1 | 116%
10 | CCCc1cc(=O)n2c(C(=O)Nc3cccc(C(=O)OCC)c3)c(C(=O)Nc3ccc(F)cc3)sc2n1 | 72.9% [30 µM]
11 | CCOc1nc(-c2ccccc2)cc2c(O)c(C(=O)N/N=C/c3ccc(O)cc3O)[nH]c(=O)c12 | 15.9%
12 | COc1ccc(-n2nc(C)c3c(Oc4ccc(NC(=O)Nc5c(Cl)cccc5Cl)cc4)ncnc32)cc1 | 99%
13 | CCOc1cc2c(cc1OCC)C(c1cc(OC)c(O)cc1Cl)NCC2 (stereo not given) | -37.4% (active)
14 | CN(C)c1ccc(NC(=O)c2ccc(/C=C/C(=O)c3ncc[nH]3)cc2)cc1 | 37.6%
15 | COc1cc2nnc3c4cccnc4[nH]c3c2cc1OC | 50.2%
16 | O=C1Nc2cc(-c3ccc(O)cc3)ccc2/C1=C/c1ccc[nH]1 | 13.7%
17 | CCOC(=O)n1cc(-c2nonc2-c2cn(C)c3ncccc23)c2cc(F)ccc21 | 96%
18 | Clc1ccc2c(NCCCCNc3nc(N4CCCCC4)nc4ccccc34)ccnc2c1 | -64.5% (active)
19 | COc1cc(/C=C/C(=O)c2c(C)oc3nc[nH]c(=O)c23)cc(OC)c1OC | 95.4%
20 | c1ccc(-c2c(-c3ccccc3)[n+](Cc3ccc4ccccc4c3)c(-c3ccc(-c4nc5ccccc5s4)cc3)n2Cc2ccc3ccccc3c2)cc1 | -86.1% (active)

Row | Structure (SMILES) | growth
21 | COc1nc2c(c(=O)n1C)CN(Cc1ccccc1)C=N2 | 107%
22 | Cc1cc(N2CCCCC2)nc(NC2CCCC(Nc3ccnc4cc(Cl)ccc34)C2)n1 (stereo not given) | -85.8% (active)
23 | CSc1nc2c(c(=O)[nH]1)C1(C(=O)Nc3ccccc31)c1c(nc(SC)[nH]c1=O)N2 | 109%
24 | Nc1n[nH]c2ccc([C@@H]3Nc4ccc5[nH]ncc5c4[C@H]4C5C=CC(C5)[C@@H]34)cc12 (stereo not given in full) | 2.87% (active)
25 | COc1cc(-c2nc3ccccc3[nH]2)ccc1OCc1nnc(-c2ccc(CC(C)C)cc2)o1 | 101%
26 | COc1cc(-c2nc(C(=O)NCC(=O)NO)nn2-c2ccc(Cl)cc2)cc(OC)c1OC | 103%
27 | CNc1ccc(-c2cc(=O)oc3ccc(Cl)cc23)cc1 | -15.1% (active)
28 | Cn1c(=O)c2c(nc3n(-c4ccc(Cl)cc4Cl)c(Sc4nc(-c5ccccc5)c(C#N)c(=O)[nH]4)cn23)n(C)c1=O | 71.8%
29 | CCOc1nc(-c2ccccc2)cc2c(O)c(C(=O)O)[nH]c(=O)c12 | 118%
30 | N=C(N)c1ccc(-c2ccc(-c3ccc4ccccc4c3)s2)s1 | -40.8% (active)
31 | FC(F)(F)c1nc2c(NCc3ccc(-c4ccccc4)cc3)cccc2[nH]1 | 90.3%
32 | COc1ccc(/C=C\c2cc(OC)c(OC)c(OC)c2)cc1OCC(=O)Nc1ccc2nc(C)sc2c1 | 75%
33 | CC1C(/C=N/Nc2ccccc2)C(C#N)(C#N)C1(C#N)C#N (stereo not given) | 105%
34 | O=C1/C(=C(/c2ccccc2)N2CCOCC2)Cc2ccccc21 | -48.4% (active)
35 | CC(=O)Nc1ccc(-n2c(O)c(/C=N/NC(=O)Cc3ccccc3Nc3c(Cl)cccc3Cl)sc2=S)cc1 | 119%
36 | CC(C)CSc1nc(N)nc2c1ncn2C1OC(CO)C(O)C1O (stereo not given) | 101%
37 | CCN(CC)c1ccc(-c2cc(-c3cc(OC)c(OC)c(OC)c3)nc(N3CCOCC3)c2C#N)cc1 | 5.62% (active)
38 | CN(C)S(=O)(=O)c1cccc(-c2nc3sc4c(c3c(=O)[nH]2)CCCC4)c1 | 64.6%
39 | O=C(COc1cccc(/C=C2\COc3ccc(Cl)cc3C2=O)c1)c1ccc(Cl)cc1 | 116%
40 | COC(=O)[C@@H]1CCCN1C(=O)[C@@H]1CCCN1C(=O)[C@H](Cc1ccccc1)NC(=S)Nc1cc(C(F)(F)F)cc(C(F)(F)F)c1 | 82.7%
